# PAX8 inh HTS = inhibitors of PAX8 transcriptional activity in RMG-I cells; RMG-I TPO-luciferase reporter, SteadyGlo, 24 h; inhibition, % at 12.6 µM; hit rate 1.2% among 360,000; AID 652154;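 active = mean replicate inhibition at least 60% with every replicate also reaching 60%; inconclusive = only one of the two criteria is met; inactive = mean below 60% and not all replicates reaching 60%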;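 note: luciferase light reporting Pax8 driven TPO promoter activity; plate controls were median of neutral control wells for no effect and mitoxantrone controls for full effect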
# TROY signal inh = TROY signaling inhibition | inhibition, % at 10 µM | Q293 LMP1-TROYcd NF-kB luciferase reporter, 4 h | hit rate 0.98% among 360,000 | AID 1347056;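 active = compounds whose plate-normalised and pattern-corrected inhibition of the luciferase reporter signal at the single screening dose is 50% or more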
# EWS-Fli inh = inhibitors of EWS/Fli oncoprotein transcriptional activity | inhibition, % at 12.6 µM | hit rate 0.67% among 350,000 | A673 NR0B1-luciferase reporter, viability-normalised | AID 651661;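 active = mean inhibition of at least 50% after viability correction, with every replicate also passing that limit; inconclusive = mean reaches 50% but only one of two replicates passes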;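 note: firefly luciferase signal divided by Alamar Blue viability fluorescence both relative to DMSO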
# LMP1 NFkB inh = Epstein-Barr LMP1 NF-kappaB reporter inhibition; LMP1-induced NF-kappaB luciferase reporter cells, luminescence; inhibition, % at 12.5 µM; hit rate 0.69% among 350,000; AID 504558; in the data active = inhibition above about 41%; inconclusive = no clear call, values can overlap the other calls;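 note: 0% = neutral control wells and 100% = reference inhibitor control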
# LGR2 inh = inhibitors of bursicon-induced Drosophila LGR2 receptor cAMP signaling | HEK293 LGR2, CRE-luciferase, bursicon-stimulated, 4 h | inhibition, % at 9.99 µM | hit rate 0.35% among 380,000;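 active = drop in luminescence signal, shown as inhibition above about 50% in the replicate tests, limit read from the data, passing the limit was not always enough; inconclusive = probably only some replicates passing the limit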;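 note: agonist challenge used bursicon conditioned medium at about half maximal strength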
# TWEAK-Fn14 inh = inhibitors of TWEAK-Fn14 interaction signaling; hit rate 2% among 360,000; inhibition, % at 10 µM; AID 1159606; TWEAK-stimulated Fn14 reporter cells, luciferase luminescence, 8 h; in the data active = inhibition above about 50%
# The depositor's hits bear a star; ? = inconclusive; / = not tested or not shown. Only some compounds are listed: those with a hit (about 3.2% of all), similar ones and a draw of the others.
SMILES,PAX8 inh HTS,TROY signal inh,EWS-Fli inh,LMP1 NFkB inh,LGR2 inh,TWEAK-Fn14 inh
Cc1ccc(NC(=O)Cc2ccc(Cl)c(Cl)c2)cc1S(=O)(=O)N(C)C,-6,34,/,8,1,45
COc1ccc(NC(=S)Nc2cccc3ccccc23)cc1OC,-15,31,-12,-4,-22,94*
O=C1/C(=C/c2ccccc2Cl)SC(=S)N1CCCC(=O)N(CCO)c1ccccc1,34,63*,/,14,12,60*
CO[C@@H]1CN(C)C(=O)c2ccc(NS(=O)(=O)c3ccccc3)cc2OC[C@@H](C)N(Cc2cccnc2)C[C@H]1C,2,/,5,/,-3,/
Cc1ccc(/C=C/C(=O)N2CCN(S(=O)(=O)c3ccc(C)c(C)c3)CC2)o1,11,4,/,5,-2,23
COc1cc(C(=O)N2CCN(c3cc(Cl)ccc3Cl)CC2)cc(OC)c1OC,16,-1,60*,2,21,29
CC(=O)Nc1ccc2c(c1)C(=O)N(C)[C@@H]1CC[C@@H](CC(=O)NC3CCCCC3)O[C@H]1CO2,-1,/,2,/,3,/
CCOc1cc(/C=C2\COc3ccccc3C2=O)ccc1OCC(=O)N(C)C,27,2,42,13,2,79*
O=C(NC1CCC1)[C@@H]1[C@@H](CO)[C@@H]2Cn3c(ccc(-c4ccccc4F)c3=O)[C@@H]2N1Cc1cocn1,/,/,-4,/,3,/
CC(C)Nc1ncnc2c1cnn2-c1ccc(Cl)cc1,-106,64*,18,-5,?,74*
COCC(=O)Nc1ccc2c(c1)OC[C@H](C)N(C(=O)NC(C)C)C[C@H](C)[C@H](OC)CN(C)C2=O,-15,/,-4,/,7,/
O=C(CCCN1C(=O)/C(=C/c2ccccc2Cl)SC1=S)Nc1cccnc1,81*,29,/,58*,10,11
O=C(C[C@@H]1C=C[C@H](NC(=O)c2ccccc2)[C@H](CO)O1)NCCc1ccncc1,-11,/,0,/,8,/
COc1cc(O)c2c(c1)oc(=O)c1c3cc(O)c(O)cc3oc21,20,/,56*,/,/,/
C[C@@H]1CN([C@H](C)CO)C(=O)Cc2cc(NC(=O)C3CCCCC3)ccc2O[C@H]1CN(C)Cc1ccc(Cl)c(Cl)c1,-5,/,5,/,5,/
c1ccc(-c2nc3ccccc3o2)nc1,/,-48,/,-29,/,-3
O=C(Cn1nc(CNc2ccc(Cl)cc2)[n+]2c1CCCCC2)c1ccc(Br)cc1,1,14,-9,4,-2,3
CCCNC(=O)Cc1c(C)n(C(=O)c2ccc(Cl)cc2)c2ccc(OC)cc12,6,0,0,2,5,15
Cc1cccc(C)c1Nc1nc2ccccc2o1,5,8,-3,64*,/,7
COc1ccc(OC)c(C(=O)/C=C/c2ccccc2C(F)(F)F)c1,35,7,/,1,/,59*
CCOC(=O)c1sc(NC(=O)Cn2nnc3sc4c(c3c2=O)CCC(C(C)(C)C)C4)nc1C (stereo not drawn),73*,-15,3,-7,-22,-26
COc1ccccc1-c1nc(-c2ccccn2)no1,49,66*,73*,62*,78*,96*
CC(C)NC(=O)N(C)C[C@@H]1OCCCC[C@@H](C)Oc2ccc(NC(=O)Nc3ccc(C(F)(F)F)cc3)cc2C(=O)N([C@@H](C)CO)C[C@@H]1C,3,/,-5,/,15,/
O=[N+]([O-])c1nn(-c2ccc3c(c2)OCCO3)n(O)c1=Nc1ccccc1,29,88*,74*,75*,22,104*
CN(C)C(=O)C[C@@H]1C[C@@H]2c3cc(NC(=O)CC4CC4)ccc3O[C@@H]2[C@@H](CO)O1,-9,/,-12,/,-33,/
SMILES,PAX8 inh HTS,TROY signal inh,EWS-Fli inh,LMP1 NFkB inh,LGR2 inh,TWEAK-Fn14 inh
Cc1cccc(-n2ncc3c(NNC(=O)c4ccco4)ncnc32)c1,-13,-22,/,-4,-8,-7
COc1ccc(CCNC(=O)Cn2nc(C)c3c(C)n(-c4ccccc4)nc3c2=O)c(OC)c1,12,14,-5,8,8,7
CCCNC(=O)Cn1cnc2sc(C(=O)N3CCN(Cc4ccc5c(c4)OCO5)CC3)c(C)c2c1=O,9,15,1,20,12,-20
CN(C)c1ccc(/C=C(\Cl)c2nc3ccccc3s2)cc1,/,73*,/,3,/,92*
COc1cc(C(C)=O)ccc1OCC(O)CN1CCN(c2ccc(C)cc2C)CC1 (stereo not drawn),22,6,3,16,1,7
C/C=C/c1ccc([C@@H]2[C@@H](CO)N3C(=O)CN(Cc4ccccc4)C[C@@H]23)cc1,-3,/,10,/,1,/
CCN1CCN(CCNC(=O)c2ccc(/C=C3/Sc4ccccc4N(Cc4cccc(Cl)c4)C3=O)cc2)CC1,7,83*,46,-11,52*,-38
O=C(N[C@H]1C=C[C@H](CC(=O)N2CCOCC2)O[C@H]1CO)c1ccc2c(c1)OCO2,-4,/,3,/,-2,/
COC(=O)N/N=C/c1cccs1,-14,-33,3,-2,10,8
Oc1ccc(Nc2nc(-c3ccc4ccccc4c3)cs2)cc1,/,9,/,-255,/,76*
Cc1ccc(-c2cc(C(=O)N(C)Cc3cnn(C)c3C)c3cc(Br)ccc3n2)cc1,42,-26,-15,-7,71*,26
COC(=O)C1=CO[C@@H](C)[C@H]2CN3CCc4c([nH]c5ccccc45)[C@@H]3C[C@H]12,9,15,-10,78*,/,-3
O=C(NCCn1cc(SCc2ccc(F)cc2)c2ccccc21)c1ccccc1F,/,28,/,-7,/,51*
CC(C)c1ccc(OCC(=O)NNC(=O)c2cnccn2)cc1,0,-15,5,55*,-2,-6
CCOC(=O)C1=CC[C@@H](c2ccc([N+](=O)[O-])cc2)N(S(=O)(=O)c2ccc(C)cc2)[C@H]1c1ccccc1,-28,-2,-1,/,9,26
COC(=O)[C@@H]1[C@@H](CO)[C@@H]2Cn3c(cccc3=O)[C@@H]2N1CC1CCOCC1,-8,/,-36,/,-11,/
CC(=O)N(C)C[C@H]1Oc2cc(C#CCC3CCCC3)ccc2S(=O)(=O)N([C@H](C)CO)C[C@@H]1C,/,/,6,/,1,/
C[C@@H]1CN([C@H](C)CO)C(=O)c2c(c3ccccc3n2C)-c2ccccc2CO[C@@H]1CN(C)S(=O)(=O)c1cccc(F)c1,-45,/,-9,/,-1,/
COc1cccc(C(=O)Nc2ccc3c(cc2=O)[C@@H](NC(C)=O)CCc2cc(OC)c(OC)c(OC)c2-3)c1,/,29,/,36,/,25
O=C(Nc1cccc(F)c1)N1CCCCN2[C@H](CO)[C@H](c3ccc(C#Cc4ccccc4)cc3)[C@H]2C1,?,/,73*,/,23,/
COc1ccc(CNC(=O)COC(=O)[C@@H]2CCCN2C(=O)c2cccs2)cc1,2,1,-5,45*,-6,16

# High-throughput results: PubChem, several laboratories
